# Screening results as filed in PubChem BioAssay.
# D2 antag: HTS Assay for Allosteric Antagonists of the Human D2 Dopamine Receptor: Primary Screen for Antagonists. inhibition, % at 10 µM. HEK293 TREx D2 cells, calcium flux, dopamine EC80. D(2) dopamine receptor (Homo sapiens), P14416. 340,000 tested, 2% active; in the data active = inhibition above about 30%; inactive = below that, where a call was filed; note: 0% is about no effect
# Target sequence (P14416 whole entry, looked up): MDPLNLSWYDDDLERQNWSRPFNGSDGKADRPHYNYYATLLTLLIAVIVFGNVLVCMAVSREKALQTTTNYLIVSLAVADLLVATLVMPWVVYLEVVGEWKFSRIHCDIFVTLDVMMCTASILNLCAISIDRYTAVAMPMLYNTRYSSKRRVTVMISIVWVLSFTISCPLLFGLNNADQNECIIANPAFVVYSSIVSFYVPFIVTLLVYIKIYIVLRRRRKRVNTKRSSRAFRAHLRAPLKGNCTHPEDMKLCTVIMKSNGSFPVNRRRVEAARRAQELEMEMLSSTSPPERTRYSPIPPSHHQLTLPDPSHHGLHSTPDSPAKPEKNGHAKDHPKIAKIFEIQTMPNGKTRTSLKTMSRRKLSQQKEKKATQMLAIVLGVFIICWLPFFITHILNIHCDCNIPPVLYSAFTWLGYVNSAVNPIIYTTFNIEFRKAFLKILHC
#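 Tetracycline-induced HEK293 T-REx cells expressing D2 force-coupled to calcium signalling were dye-loaded, exposed to compound for 180 s, then challenged with an EC80 of dopamine; calcium flux was followed kinetically for a further 180 s.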
# D2 ag-1: Beta-Arrestin HTS for Positive Allosteric Modulators of the Human D2 Dopamine Receptor: Agonists; 360,000 tested, 0.084% active; D(2) dopamine receptor (Homo sapiens), P14416; activation, % (concentration not given with the values); AID 624465, 2012; DiscoveRx PathHunter D2 beta-arrestin, luminescence, 90 min; 100% = 57 uM dopamine signal; in the data active = activation above about 40%
#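 Agonist mode: compounds alone added to overnight-plated D2 PathHunter cells for 90 min at 37 C, with 57 uM final dopamine (EC100) defining full response. Beta-arrestin recruitment detected by chemiluminescent reagent, read after 1 h at ambient temperature.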
# D2 PAM-1: Beta-Arrestin HTS for Positive Allosteric Modulators of the Human D2 Dopamine Receptor: Potentiators; AID 624464, 2012; DiscoveRx D2 beta-arrestin cells, luminescence, 90 min; 100% = 57 uM dopamine signal; 360,000 tested, 0.23% active; potentiation, % (test concentration not listed); D(2) dopamine receptor (Homo sapiens), P14416; in the data active = potentiation above about 50%
#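 PathHunter beta-arrestin assay in DiscoveRx D2 cells. Compounds were added with an EC20 of dopamine (50 nM final) for 90 min at 37 deg C. Luminescence was read 1 h after detection reagent, with 57 uM dopamine as the EC100 control.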
# D2 ag-2: HTS Assay for Allosteric Agonists of the Human D2 Dopamine Receptor: Primary Screen for Agonists. D(2) dopamine receptor (Homo sapiens), P14416. HEK293 T-REx D2 cells, calcium flux agonist mode. activation, % at 2 µM. 340,000 tested, 0.53% active;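 active = activation over 3 SD above normal in the single-dose calcium agonist read, cut at about 30% in these data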; note: 0% is about no effect
#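 Tetracycline-induced HEK293 T-REx cells with force-coupled D2 receptor, plated overnight at 30 C, loaded with no-wash calcium dye. After a 10 s baseline, compound was pin-added and calcium flux read kinetically for 180 s; calcium rises flagged agonists.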
# D2 PAM-2: HTS Assay for Positive Allosteric Modulators of the Human D2 Dopamine Receptor: Primary Screen for Potentiators. 340,000 tested, 0.34% active. HEK293 T-REx D2, calcium flux, EC20 dopamine potentiation. AID 485347, 2010. D(2) dopamine receptor (Homo sapiens), P14416. potentiation, % at 10 µM;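 active = potentiation over 3 SD above the plate norm, cut at about 30% in these data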; note: 0% is about no effect
#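 Tetracycline-induced Hek293 Trex D2 cells, force-coupled to calcium, loaded with no-wash calcium dye. Compound added with 180 s kinetic read for agonism, then EC20 dopamine and a further 180 s read for potentiation.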
# * = called active by the depositor; ? = inconclusive; . = not tested or not shown. A selection: hits, their analogues and other compounds. The true share with any hit is near 2.4%.
SMILES,D2 antag,D2 ag-1,D2 PAM-1,D2 ag-2,D2 PAM-2
Nc1[nH]nc2ncc3cc4ccccc4nc3c12,59*,-3,15,0,0
CC(C)Oc1cccc(C(=O)Nc2ccccc2N2CCOCC2)c1,33*,2,-2,0,-2
COc1ccc(C)cc1NC(=O)CN1CCN(c2ccccc2F)CC1,-9,0,-14,0,-25
CCOc1ccccc1NC(=O)CSc1nnnn1-c1ccccc1,31*,0,-7,2,-2
O=C(COC(=O)c1ccc(O)cc1)Nc1ccc(OC(F)F)cc1,32*,-1,1,2,1
CCC(Sc1nc2ccccc2c2nc(CCc3c(C)n[nH]c3C)nn12)C(=O)Nc1ccc(OC)cc1 (centres undefined),.,.,.,0,-12
Cc1ccc(-n2c(=O)c3ccc(C(=O)NCc4ccccc4Cl)cc3n(CC(=O)Nc3cccc(F)c3)c2=O)cc1,.,.,.,1,7
CC(C)CCNC(=O)CCc1nnc(Cc2c[nH]c3ccccc23)o1,-5,-2,-2,1,1
COc1ccc(/C=C2/N=C(SCC(=O)Nc3cc(C)on3)N(c3ccccc3)C2=O)cc1,32*,0,7,-1,1
N/C(=N\OC(=O)c1ccccc1Br)c1cccc([N+](=O)[O-])c1,-7,?,?,-1,8
Cc1ccc(CN2C(=O)CCC2C(=O)NCCN2CCN(c3cccc(Cl)c3)CC2)cc1 (centres undefined),44*,0,-5,13,-19
CCOC(=O)C1C(=O)Nc2nc(C)nn2C1c1ccccc1 (centres undefined),42*,-2,-13,1,5
O=C1CC(N2CCC(O)(c3ccc(Cl)cc3)CC2)C(=O)N1 (centres undefined),31*,-5,-3,1,16
CC(C)(C)OC(=O)N1CCC(C(=O)Nc2cccc(C(=O)N3CCCCC3)c2)CC1,.,2,-21,.,.
CC(C)(C)C(=O)NC1CCN(C(=O)N2CCCC2)CC1,32*,2,5,1,.
CC(=O)N1CCN(Cc2nc3scc(-c4ccccc4)c3c(=O)[nH]2)CC1,.,-4,-4,.,0
Cc1ccccc1Cn1ccc(NC(=O)c2nn(C)cc2[N+](=O)[O-])n1,31*,2,-7,2,9
CCOc1ccc(N(C)S(=O)(=O)c2ccc3c(c2)C(C)(C)C(=O)N3C)cc1,.,.,.,-1,-4
COc1cc(OC)cc(C(=O)N2CCN(c3ccccn3)CC2)c1,-4,5,1,-1,3
Cc1cccc(N2CCN(CC(O)COc3ccccc3Cl)CC2)c1 (centres undefined),71*,-5,-53,9,-24
Cn1cccc1CNC(=O)Nc1ccccc1,-6,-1,8,1,1
Cc1cc(C)cc(OCc2nnc(SCC(=O)N3CCCCC3)o2)c1,-4,-2,-2,-1,44*
Cc1nc2ccc(NC(=O)c3cc([N+](=O)[O-])cc([N+](=O)[O-])c3Cl)cc2s1,-13,12,63*,0,-3
COc1ccc(S(=O)(=O)N2CCCCCC2)cc1C(=O)N1CCN(c2ccc(F)cc2)CC1,.,9,-3,.,.
CCOc1ccc(NC(=O)CSc2nc3ccsc3c(=O)n2C(C)CC)cc1 (centres undefined),.,.,.,0,-3
CCCNC(=O)Cn1nc(-c2ccc(F)cc2)c2cnc3ccc(F)cc3c21,.,.,.,.,8
O=C1c2ccccc2-c2onc3ccc(NCc4ccco4)c1c23,18,?,112*,30,1
COc1cc2c(cc1OC)CN(C(=O)CN1C(=O)c3ccc([N+](=O)[O-])cc3C1=O)CC2,0,6,60*,0,0
